Data from the supplement of paper PMC10849652.
About 8,800 targets were measured; listed, in parts, are those with a hit and a random draw of the rest. About 0.5% of all pairs of compound and target were hits.

The targets below were run with CNc1nc(-c2ccc3c(N)n[nH]c3c2)cc(N2C[C@@H](C(=O)NC3CCCCC3)CC[C@H]2C)n1 (assay: log2 fold change, soluble protein after heating vs DMSO (PISA); higher = thermal stabilisation; K562 lysate, 10 uM; active = over 0.2 and 3.5 SD of the protein, either way, in both replicates (recomputed)).
Procedure, shortened: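 Dounce homogenisation of K562 pellets in PBS pH 7.4 with 1 mM MgCl2 produced a crude extract, used at 1 mg/mL protein. Exposure to 10 μM compound lasted 30 min, and aliquots were then heated for 3 min across 48°C-58°C, pooled and brought to 0.5% NP-40 at 4°C. The supernatant after 21,000xg for 90 min was quantified by TMTpro 16plex LC-MS/MS with channel sums equalised. Duplicate values are given as log-two fold change in thermal stability relative to solvent controls.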

Sequence of UniProt O75071 (O75071 whole entry, looked up): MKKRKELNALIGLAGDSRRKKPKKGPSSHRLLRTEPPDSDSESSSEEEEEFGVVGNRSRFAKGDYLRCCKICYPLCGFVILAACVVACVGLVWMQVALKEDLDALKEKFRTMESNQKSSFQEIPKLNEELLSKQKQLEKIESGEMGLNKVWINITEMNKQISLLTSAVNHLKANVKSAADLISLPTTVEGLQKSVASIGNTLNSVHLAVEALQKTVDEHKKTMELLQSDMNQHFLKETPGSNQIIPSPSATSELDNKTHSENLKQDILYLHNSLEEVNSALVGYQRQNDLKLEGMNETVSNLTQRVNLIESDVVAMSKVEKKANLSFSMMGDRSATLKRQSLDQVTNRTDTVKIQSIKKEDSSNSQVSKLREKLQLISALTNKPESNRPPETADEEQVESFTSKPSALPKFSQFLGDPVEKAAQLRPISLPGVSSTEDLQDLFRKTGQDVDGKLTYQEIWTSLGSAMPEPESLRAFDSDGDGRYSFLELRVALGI
Sequence of UniProt Q96A65 (Q96A65 whole entry, looked up): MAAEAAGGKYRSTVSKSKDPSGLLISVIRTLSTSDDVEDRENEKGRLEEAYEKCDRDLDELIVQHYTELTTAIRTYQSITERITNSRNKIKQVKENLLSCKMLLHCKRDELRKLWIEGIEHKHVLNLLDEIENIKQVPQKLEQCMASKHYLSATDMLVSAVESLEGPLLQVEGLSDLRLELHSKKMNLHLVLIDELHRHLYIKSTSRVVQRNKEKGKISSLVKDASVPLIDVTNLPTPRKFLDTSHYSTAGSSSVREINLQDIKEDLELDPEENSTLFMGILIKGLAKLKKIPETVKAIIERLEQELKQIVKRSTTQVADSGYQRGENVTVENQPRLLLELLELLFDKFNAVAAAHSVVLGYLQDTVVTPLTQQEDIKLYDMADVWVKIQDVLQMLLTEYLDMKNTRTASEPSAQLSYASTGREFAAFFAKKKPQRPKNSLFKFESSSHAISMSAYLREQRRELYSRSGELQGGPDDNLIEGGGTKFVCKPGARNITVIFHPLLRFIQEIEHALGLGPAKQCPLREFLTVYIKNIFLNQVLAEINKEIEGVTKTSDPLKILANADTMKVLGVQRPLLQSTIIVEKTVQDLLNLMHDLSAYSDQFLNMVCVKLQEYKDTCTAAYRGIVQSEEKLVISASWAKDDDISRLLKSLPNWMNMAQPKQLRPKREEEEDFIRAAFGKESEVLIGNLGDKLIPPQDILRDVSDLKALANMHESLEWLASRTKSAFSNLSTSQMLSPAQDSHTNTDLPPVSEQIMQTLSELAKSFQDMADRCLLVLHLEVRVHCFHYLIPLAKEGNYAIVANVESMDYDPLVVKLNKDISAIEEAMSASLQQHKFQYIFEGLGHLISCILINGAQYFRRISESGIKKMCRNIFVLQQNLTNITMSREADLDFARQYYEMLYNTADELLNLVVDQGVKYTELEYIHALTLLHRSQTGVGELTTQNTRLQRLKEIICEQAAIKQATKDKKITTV
Sequence of UniProt Q8NEZ5 (Q8NEZ5 whole entry, looked up): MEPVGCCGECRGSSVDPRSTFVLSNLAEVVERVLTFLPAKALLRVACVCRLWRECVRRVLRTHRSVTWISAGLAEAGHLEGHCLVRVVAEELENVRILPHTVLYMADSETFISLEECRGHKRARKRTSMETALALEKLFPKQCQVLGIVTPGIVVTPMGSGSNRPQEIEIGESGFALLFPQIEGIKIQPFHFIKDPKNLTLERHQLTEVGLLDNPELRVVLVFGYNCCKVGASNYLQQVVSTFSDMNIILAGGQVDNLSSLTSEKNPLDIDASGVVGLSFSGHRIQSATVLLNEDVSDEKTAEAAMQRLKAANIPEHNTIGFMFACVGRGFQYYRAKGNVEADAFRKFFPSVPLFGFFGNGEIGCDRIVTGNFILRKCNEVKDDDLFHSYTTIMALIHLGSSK
Sequence of UniProt P07814 (P07814 whole entry, looked up): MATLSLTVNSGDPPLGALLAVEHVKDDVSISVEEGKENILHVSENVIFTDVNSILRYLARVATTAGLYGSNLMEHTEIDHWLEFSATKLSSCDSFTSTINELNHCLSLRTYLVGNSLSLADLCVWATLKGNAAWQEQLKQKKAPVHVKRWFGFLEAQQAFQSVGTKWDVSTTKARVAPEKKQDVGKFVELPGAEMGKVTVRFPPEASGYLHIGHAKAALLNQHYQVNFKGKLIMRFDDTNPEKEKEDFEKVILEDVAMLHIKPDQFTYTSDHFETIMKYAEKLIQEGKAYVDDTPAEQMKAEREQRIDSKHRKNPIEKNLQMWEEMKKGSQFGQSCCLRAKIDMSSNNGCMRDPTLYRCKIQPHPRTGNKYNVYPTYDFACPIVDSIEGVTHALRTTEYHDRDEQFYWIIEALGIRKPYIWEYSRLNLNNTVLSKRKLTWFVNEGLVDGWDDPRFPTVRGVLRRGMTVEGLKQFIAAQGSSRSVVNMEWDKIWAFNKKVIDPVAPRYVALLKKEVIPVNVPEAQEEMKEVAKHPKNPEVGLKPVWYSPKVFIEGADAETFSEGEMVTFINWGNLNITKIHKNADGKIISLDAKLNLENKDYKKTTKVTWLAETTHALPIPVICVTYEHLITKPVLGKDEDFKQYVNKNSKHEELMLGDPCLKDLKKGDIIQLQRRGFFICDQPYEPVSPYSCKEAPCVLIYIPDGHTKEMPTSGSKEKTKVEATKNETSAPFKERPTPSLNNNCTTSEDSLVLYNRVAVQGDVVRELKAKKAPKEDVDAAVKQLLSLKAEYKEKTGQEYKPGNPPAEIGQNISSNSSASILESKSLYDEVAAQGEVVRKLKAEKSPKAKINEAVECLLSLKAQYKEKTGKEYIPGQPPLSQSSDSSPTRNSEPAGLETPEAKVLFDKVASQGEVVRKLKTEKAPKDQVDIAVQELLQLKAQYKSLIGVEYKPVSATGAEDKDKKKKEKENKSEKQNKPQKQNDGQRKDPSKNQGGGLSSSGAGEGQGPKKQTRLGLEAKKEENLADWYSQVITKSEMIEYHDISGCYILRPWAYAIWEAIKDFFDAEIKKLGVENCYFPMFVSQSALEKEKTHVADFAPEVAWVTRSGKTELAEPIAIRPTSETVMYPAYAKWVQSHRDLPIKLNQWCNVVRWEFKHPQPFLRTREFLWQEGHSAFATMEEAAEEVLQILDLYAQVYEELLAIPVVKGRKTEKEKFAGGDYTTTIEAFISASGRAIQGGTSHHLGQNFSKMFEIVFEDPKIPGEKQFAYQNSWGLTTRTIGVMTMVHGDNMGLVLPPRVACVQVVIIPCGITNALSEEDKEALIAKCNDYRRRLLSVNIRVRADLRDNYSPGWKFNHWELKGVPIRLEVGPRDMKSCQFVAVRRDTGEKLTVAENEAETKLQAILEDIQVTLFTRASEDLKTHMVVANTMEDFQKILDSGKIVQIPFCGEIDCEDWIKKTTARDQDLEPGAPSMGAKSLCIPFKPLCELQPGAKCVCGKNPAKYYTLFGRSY
Sequence of UniProt O14772 (O14772 whole entry, looked up): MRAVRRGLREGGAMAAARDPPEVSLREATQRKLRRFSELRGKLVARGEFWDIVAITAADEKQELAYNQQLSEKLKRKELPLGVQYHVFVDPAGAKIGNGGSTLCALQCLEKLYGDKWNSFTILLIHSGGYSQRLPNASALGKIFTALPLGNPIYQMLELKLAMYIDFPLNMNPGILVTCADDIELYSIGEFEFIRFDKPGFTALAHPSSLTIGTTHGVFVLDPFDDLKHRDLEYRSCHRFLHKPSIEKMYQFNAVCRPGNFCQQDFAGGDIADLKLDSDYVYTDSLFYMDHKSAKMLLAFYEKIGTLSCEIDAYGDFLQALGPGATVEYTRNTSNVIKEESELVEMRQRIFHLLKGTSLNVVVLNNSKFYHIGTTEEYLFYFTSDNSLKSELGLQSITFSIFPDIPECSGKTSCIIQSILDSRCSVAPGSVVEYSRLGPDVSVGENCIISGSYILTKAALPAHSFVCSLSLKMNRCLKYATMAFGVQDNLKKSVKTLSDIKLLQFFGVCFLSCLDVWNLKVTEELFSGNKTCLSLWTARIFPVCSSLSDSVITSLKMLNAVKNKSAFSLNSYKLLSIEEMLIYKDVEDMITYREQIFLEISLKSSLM
Sequence of UniProt Q96KP1 (Q96KP1 whole entry, looked up): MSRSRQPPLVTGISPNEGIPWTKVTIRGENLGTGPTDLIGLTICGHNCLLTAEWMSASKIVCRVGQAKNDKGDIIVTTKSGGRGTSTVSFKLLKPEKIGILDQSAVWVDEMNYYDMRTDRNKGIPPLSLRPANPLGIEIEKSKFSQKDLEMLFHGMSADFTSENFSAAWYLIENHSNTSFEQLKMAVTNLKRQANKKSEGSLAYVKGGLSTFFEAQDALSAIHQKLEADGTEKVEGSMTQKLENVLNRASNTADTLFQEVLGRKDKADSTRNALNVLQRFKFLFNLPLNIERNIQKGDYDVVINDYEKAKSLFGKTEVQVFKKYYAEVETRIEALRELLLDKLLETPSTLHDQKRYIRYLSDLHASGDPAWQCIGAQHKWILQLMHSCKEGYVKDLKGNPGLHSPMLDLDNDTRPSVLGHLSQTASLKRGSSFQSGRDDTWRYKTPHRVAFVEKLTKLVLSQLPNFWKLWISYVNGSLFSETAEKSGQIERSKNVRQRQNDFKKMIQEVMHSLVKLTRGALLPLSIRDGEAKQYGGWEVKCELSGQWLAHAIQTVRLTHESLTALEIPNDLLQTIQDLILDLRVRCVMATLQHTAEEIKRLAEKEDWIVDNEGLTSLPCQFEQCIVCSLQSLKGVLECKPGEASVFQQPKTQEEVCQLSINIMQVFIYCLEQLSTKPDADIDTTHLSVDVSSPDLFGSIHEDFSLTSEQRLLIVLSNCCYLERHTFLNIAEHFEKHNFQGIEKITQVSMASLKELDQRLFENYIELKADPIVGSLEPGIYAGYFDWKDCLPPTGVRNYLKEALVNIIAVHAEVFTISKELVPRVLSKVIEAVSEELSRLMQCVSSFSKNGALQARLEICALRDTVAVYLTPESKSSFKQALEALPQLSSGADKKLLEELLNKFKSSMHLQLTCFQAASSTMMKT

log2 fold change, inactive:
FTL (UniProt P02792) -0.097
EPHX2 (UniProt P34913) 0.123
FLAD1 (UniProt Q8NFF5) -0.013
ELF2 (UniProt Q15723) -0.062
EPB41, A0A2R8Y6D0 -0.178
EIF3I (UniProt Q13347) -0.043
ERCC4 (UniProt Q92889) -0.029
EIF2B4 isoform 2 (UniProt Q9UI10) 0.02
EP400 isoform 5 (UniProt Q96L91) 0.035
GCN1 (UniProt Q92616) -0.023
FBXO22 (UniProt Q8NEZ5) -0.004
GIGYF2 (UniProt Q6Y7W6) 0.019
GAMT (UniProt Q14353) 0.038
ERLIN2 (UniProt O94905) 0
EIF2B3 (UniProt Q9NR50) -0.012
GALK1 isoform 2 (UniProt P51570) 0
ERAL1 (UniProt O75616) -0.015
EFCAB14 (UniProt O75071) -0.058
FPGT (UniProt O14772) -0.02
FXR2 (UniProt P51116) -0.018
FAU (UniProt E9PR30) 0.013
FIBP (UniProt O43427) -0.079
EIF2B5 (UniProt Q13144) 0.023
ECI2 (UniProt O75521) 0.03
EED, A0A5F9ZI63 0.036
DST (UniProt Q03001) 0.114
FYB1 isoform 3 (UniProt O15117) 0.065
EXTL2 (UniProt Q9UBQ6) 0.104
EXOC4 (UniProt Q96A65) -0.084
GGT7 (UniProt Q9UJ14) 0.079
DYNC1I2 isoform 5 (UniProt Q13409) 0.012
FIG4 (UniProt Q92562) -0.016
EXOC2 (UniProt Q96KP1) -0.048
FOXJ3 (UniProt Q9UPW0) 0.033
EPRS (UniProt P07814) -0.015
GALNT2 (UniProt Q10471) -0.057
GGA2 (UniProt Q9UJY4) -0.018
